# Source: PMC5540273 (PLoS ONE, 2017)
# Tested on: BRSK1
# Conditions: concentration: 1 μM, replicates: in singlicate; n = 1
# 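Note: KINOMEscan kinase panel screen.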
row,Structure (SMILES),%Inh [%]
1,COc1cccc2c(-c3ccncc3)c(-c3ccc(F)cc3)nn12 [GW468513],3
2,COc1cccc(NC(=O)NCCNc2ccnc(Nc3ccc(F)cc3)n2)c1 [GSK1379879],0
3,Cn1cc(-c2ccc3c(c2)CCN3C(=O)Cc2cc(F)cc(F)c2F)c2c(N)ncnc21 [GSK2634140],6
4,CN(C)CCOc1ccc(-c2cc(-c3ccc(Cl)c(O)c3)c(-c3ccncc3)[nH]2)cc1.Cl.Cl [SB-684387],0

# Tested on: BRSK2
# Conditions: concentration: 1 μM, replicates: in singlicate; n = 1
row,Structure (SMILES),%Inh [%]
1,COc1cc(Nc2nccc(N3CCC(NS(=O)(=O)c4ccc(NC(C)=O)cc4)CC3)n2)cc(OC)c1OC [GSK1379825],1
2,Cc1cc(-c2ccnc(Nc3cccc(C#N)c3)n2)cc(C)c1O [GSK1440913],0
3,Cc1ccc(C)c(NC(=O)Nc2ccc(C)c(-c3ccc(C(=O)Nc4ccncc4)cc3)c2)c1 [GSK1398473],0
4,CN(C)CCNS(=O)(=O)c1ccc(-c2ccnc3[nH]ccc23)cc1 [GSK977620],0
5,O=C(Nc1n[nH]c2nc(-c3cccc(O)c3)ccc12)C1CC1 [SB-711805],17
6,COc1cccc(C2=C(Nc3cccc(O)c3)C(=O)NC2=O)c1 [SB-390771],7
7,CSc1ccc(NC2=C(c3ccc(Cl)cc3)C(=O)NC2=O)cc1 [SB-317658],0
8,Cc1ccc(O)cc1Nc1ccnc2cc(-c3ccc(CN4CCCCC4)o3)ccc12 [GW557777],0
9,Fc1cc(Cl)ccc1Nc1ccnc2cc(-c3ccc(CN4CCOCC4)o3)ccc12 [GW560109],0
